Experimental data from PubChem BioAssay (NCATS).
Records with an inconclusive call do not appear. Active and inactive are the calls of the source. The call rests on the fitted dose curve; in most records, active means well fitted curve in the direction sought with a large enough effect; inconclusive means small, poorly fitted or top-dose-only effect, or another doubt; inactive means no such curve, though single readings can be large; an effect the other way counts as inactive or inconclusive.

What was measured:
[1] = biological target: Rap guanine nucleotide exchange factor 3 (Homo sapiens) (UniProt O95398); assay: Confirmatory qHTS for agonist of cAMP-regulated guanine nucleotide exchange factor 3 (EPAC1) (AID 1645881);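 further: EPAC1 catalysed release of BODIPY-GDP from Rap1B seen as fluorescence loss; 100% = effect of cAMP agonist control; nearly all actives have a fitted effect of over 75% in size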
Chain of Rap guanine nucleotide exchange factor 3 (Homo sapiens) (O95398 whole entry, looked up): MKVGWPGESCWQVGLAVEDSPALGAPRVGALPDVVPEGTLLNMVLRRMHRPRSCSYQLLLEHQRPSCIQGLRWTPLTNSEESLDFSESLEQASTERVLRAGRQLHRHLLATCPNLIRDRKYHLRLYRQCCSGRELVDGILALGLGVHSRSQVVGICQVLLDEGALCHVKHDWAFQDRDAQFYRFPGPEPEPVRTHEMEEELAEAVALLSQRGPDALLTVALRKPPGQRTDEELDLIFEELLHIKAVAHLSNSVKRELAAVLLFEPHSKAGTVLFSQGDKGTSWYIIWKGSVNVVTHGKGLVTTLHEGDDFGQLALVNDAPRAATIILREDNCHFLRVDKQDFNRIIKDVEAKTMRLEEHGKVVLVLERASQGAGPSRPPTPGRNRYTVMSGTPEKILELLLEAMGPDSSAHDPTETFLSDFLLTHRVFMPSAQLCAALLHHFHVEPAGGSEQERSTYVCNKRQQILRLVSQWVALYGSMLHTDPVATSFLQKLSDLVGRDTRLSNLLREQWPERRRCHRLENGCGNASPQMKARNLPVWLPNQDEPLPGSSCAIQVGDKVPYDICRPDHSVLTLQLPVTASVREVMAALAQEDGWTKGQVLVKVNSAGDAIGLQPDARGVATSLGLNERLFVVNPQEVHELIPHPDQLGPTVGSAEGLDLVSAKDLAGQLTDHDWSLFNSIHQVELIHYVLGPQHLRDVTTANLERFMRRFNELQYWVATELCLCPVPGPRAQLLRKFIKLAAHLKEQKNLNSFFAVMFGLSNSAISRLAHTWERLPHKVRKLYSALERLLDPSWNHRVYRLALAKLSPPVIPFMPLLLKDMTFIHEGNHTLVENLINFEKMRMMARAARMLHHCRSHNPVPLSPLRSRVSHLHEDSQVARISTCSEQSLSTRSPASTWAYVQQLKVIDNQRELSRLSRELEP

[2] = biological target: Rap guanine nucleotide exchange factor 4 (Homo sapiens) (UniProt Q8WZA2); assay: Confirmatory qHTS for agonist of cAMP-regulated guanine nucleotide exchange factor 4 (EPAC2) (AID 1645884);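 further: nucleotide exchange releases bodipy-GDP from Rap1 and this lowers its fluorescence; on the % scale 0 is the no-effect control and ±100 the full control effect; nearly all actives have a fitted effect of over 65% in size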
Chain of Rap guanine nucleotide exchange factor 4 (Homo sapiens) (Q8WZA2 whole entry, looked up): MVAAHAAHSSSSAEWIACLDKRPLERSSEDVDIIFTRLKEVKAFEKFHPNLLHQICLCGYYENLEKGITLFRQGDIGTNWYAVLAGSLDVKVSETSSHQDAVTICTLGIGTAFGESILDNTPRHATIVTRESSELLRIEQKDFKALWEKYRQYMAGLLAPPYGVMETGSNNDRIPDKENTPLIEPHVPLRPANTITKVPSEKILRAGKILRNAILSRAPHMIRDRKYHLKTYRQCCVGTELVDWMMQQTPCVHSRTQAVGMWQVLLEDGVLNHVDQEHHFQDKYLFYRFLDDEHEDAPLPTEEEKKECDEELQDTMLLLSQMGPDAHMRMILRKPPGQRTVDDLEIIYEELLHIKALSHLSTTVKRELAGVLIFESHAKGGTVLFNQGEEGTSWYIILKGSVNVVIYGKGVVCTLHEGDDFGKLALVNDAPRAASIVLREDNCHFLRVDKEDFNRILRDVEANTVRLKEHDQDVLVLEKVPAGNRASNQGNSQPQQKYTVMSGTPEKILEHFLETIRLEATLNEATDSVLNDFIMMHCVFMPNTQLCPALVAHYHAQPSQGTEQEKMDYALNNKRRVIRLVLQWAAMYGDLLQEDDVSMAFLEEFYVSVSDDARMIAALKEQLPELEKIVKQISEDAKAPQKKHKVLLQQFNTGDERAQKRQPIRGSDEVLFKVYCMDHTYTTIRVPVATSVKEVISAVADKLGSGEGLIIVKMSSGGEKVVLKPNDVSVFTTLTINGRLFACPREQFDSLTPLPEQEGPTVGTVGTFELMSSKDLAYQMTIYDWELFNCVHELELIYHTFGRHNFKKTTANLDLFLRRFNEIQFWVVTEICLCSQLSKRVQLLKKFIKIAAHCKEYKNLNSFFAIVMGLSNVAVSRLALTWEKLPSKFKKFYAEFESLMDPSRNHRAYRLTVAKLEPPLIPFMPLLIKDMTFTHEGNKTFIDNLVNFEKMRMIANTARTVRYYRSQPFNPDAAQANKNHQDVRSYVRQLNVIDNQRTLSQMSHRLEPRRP

[3] = biological target: Rap guanine nucleotide exchange factor 4 (Homo sapiens) (UniProt Q8WZA2); assay: Confirmatory qHTS for antagonist of cAMP-regulated guanine nucleotide exchange factor 4 (EPAC2) (AID 1645885); further: nearly all actives have a fitted effect of over 25% in size; further: potency means the concentration at half of the fitted maximal effect; on activity change, negative = inhibition: on the % scale 0 is the no-effect control and ±100 the full control effect
[4] = biological target: Rap guanine nucleotide exchange factor 3 (Homo sapiens) (UniProt O95398); assay: Counterscreen qHTS for antagonist of cAMP-regulated guanine nucleotide exchange factor 3 (EPAC1) (AID 1645888);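 further: fluorescence loss as bound BODIPY-GDP is released from Rap1B; % of control where 0% means no effect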
How it was run: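 Measured: fluorescence of BODIPY-GDP bound to Rap1B, which falls as exchange proceeds. Conditions include 50 uM competing GDP, 5 and 30 min reads, and a later cAMP challenge for antagonist detection.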

Oc1ccc(-c2nc(-c3ccc(O)c(O)c3)cs2)cc1
inactive: Potency [1] | Potency [2] | Potency [3] | Potency [4]

CC(CNC(=O)c1sc2ncccc2c1-n1cccc1)c1ccccc1 (centres undefined)
inactive: Potency [1] | Potency [2] | Potency [3] | Potency [4]

O=C(O)c1ccc(/C=C2\COc3ccccc3C2=O)cc1
active: Potency [3] 84.9 µM
inactive: Potency [1] | Potency [2] | Potency [4]

CN(C)C(=O)c1cccc(-c2cnc3c(NC=O)cc(-c4ccccc4Cl)cn23)c1
inactive: Potency [1] | Potency [2] | Potency [3] | Potency [4]

O=C(CC(c1ccccc1)c1cc(Cl)ccc1O)N1CCCC1 (centres undefined)
inactive: Potency [1] | Potency [2] | Potency [3] | Potency [4]

O=C1/C(=C/c2cccs2)COc2ccccc21
inactive: Potency [1] | activation [2] 1.85% [at 17.1 µM, percent relative to cAMP agonist control] | Potency [3] | activity change, negative = inhibition [4] -3.32% [at 30.8 µM]

O=S1(=O)N=C(N(Cc2cccs2)c2ccc(O)cc2)c2ccccc21
inactive: Potency [1] | Potency [2] | Potency [3] | Potency [4]

COc1ccc(OC)c(Nc2cc3ccccc3c(=O)[nH]2)c1
inactive: Potency [1] | Potency [2] | Potency [3] | Potency [4]

COc1ccc(NC(=O)c2ccco2)cc1NC(=O)C(C)Oc1ccc(Cl)cc1Cl (centres undefined)
inactive: Potency [1] | Potency [2] | Potency [3] | Potency [4]

Cc1cccc(N(Cc2ccccc2)C(=O)CSC(C)C(=O)Nc2cc(C)on2)c1 (centres undefined)
inactive: Potency [1] | Potency [2] | Potency [4]
active: Potency [3] 95.3 µM

CCOC(=O)c1ccc(NC(=S)NNC(=O)C2(C)CC2(Cl)Cl)cc1 (centres undefined)
inactive: Potency [1] | Potency [2] | Potency [3] | Potency [4]

CCc1cc(C(=O)Nc2ccc(S(=O)(=O)NC3=NCCCCC3)cc2)sc1C
inactive: Potency [1] | activation [2] 5.65% [at 17.1 µM, percent relative to cAMP agonist control] | Potency [3] | activity change, negative = inhibition [4] 4.61% [at 30.8 µM]

Cc1ccc(-c2nc3ccc(Br)cn3c2Cc2ccccc2)cc1
inactive: Potency [1] | Potency [2] | Potency [3] | Potency [4]

CCC1=Nc2cc(C(=O)NCCCOC)ccc2Sc2ccc(Br)cc21
inactive: Potency [1] | Potency [2] | Potency [3] | Potency [4]

CC(C)=CCC[C@H](C)C[C@@H]1Cc2[nH][nH]c(=O)c2[C@@H](c2ccc(F)cc2)O1
inactive: Potency [1] | activation [2] 5.46% [at 17.1 µM, percent relative to cAMP agonist control] | Potency [3] | activity change, negative = inhibition [4] -22.9% [at 30.8 µM]

Clc1ccc(C(c2ccccc2)c2c[nH]c3ccccc23)s1 (centres undefined)
inactive: Potency [1] | Potency [2] | Potency [3] | Potency [4]

Cc1cccc(-n2ccnc2SCC(=O)Nc2ccc(F)cc2F)c1C
inactive: Potency [1] | Potency [2] | Potency [3] | Potency [4]

Cn1cnnc1SCC(=O)Nc1sc2c(c1C(N)=O)CCC2
inactive: Potency [1] | Potency [2] | Potency [3] | Potency [4]

COc1ccc(NC(=O)CN(C)C(=O)c2cc(-c3ccco3)nc3ccccc23)cc1
inactive: Potency [1] | Potency [2] | Potency [3] | Potency [4]

CCOC(=O)Cc1cc(=O)n2[nH]c(-c3ccccc3)c(-c3ccccc3)c2n1
inactive: Potency [1] | Potency [2] | Potency [3] | Potency [4]

O=C(O)c1ccc(N/N=C/c2ccc(-c3ccccc3Cl)o2)cc1
inactive: Potency [1] | activation [2] 7.2% [at 17.1 µM, percent relative to cAMP agonist control] | Potency [3] | activity change, negative = inhibition [4] 1.4% [at 30.8 µM]

CCOC(=O)c1c(C)oc2c1c(C=NCCO)c(O)c1ccccc12
inactive: Potency [1] | activation [2] 10.2% [at 17.1 µM, percent relative to cAMP agonist control] | Potency [3] | activity change, negative = inhibition [4] 33.4% [at 30.8 µM]

CC1=NN(c2ccccc2)C(=O)C1C(=O)c1cc([N+](=O)[O-])cc([N+](=O)[O-])c1 (centres undefined)
inactive: Potency [1] | Potency [2] | Potency [3] | Potency [4]

Oc1c(C2=NCCNC(C(F)(F)F)=C2)ccc2ccccc12
inactive: Potency [1] | Potency [2] | Potency [3] | Potency [4]

COc1ccc(NC(=O)CSc2sc3c(O)cc(=O)[nH]c3c2C#N)c(OC)c1
inactive: Potency [1] | activation [2] 3.92% [at 17.1 µM, percent relative to cAMP agonist control] | Potency [3] | activity change, negative = inhibition [4] -13.9% [at 30.8 µM]

COc1ccc(OC)c(C(=O)c2coc3cc(Br)c(O)c(Br)c23)c1
inactive: Potency [1] | Potency [2] | Potency [3] | Potency [4]

CC1=C(C(=O)OC2CCCCCC2)C(c2c(Cl)cccc2Cl)CC(=O)N1 (centres undefined)
inactive: Potency [1] | Potency [2] | Potency [3] | Potency [4]

CCCN(CC(=O)Nc1ccccc1OC)C(=O)c1cccc(S(=O)(=O)Nc2ccc(OC)cc2)c1
inactive: Potency [1] | Potency [2] | Potency [3] | Potency [4]

CCOC(=O)c1cnc2ccc(C(=O)OC)cc2c1Nc1ccccc1CC
inactive: Potency [1] | Potency [2] | Potency [3] | Potency [4]

Cc1ccccc1NC(=O)c1sc2nc(-c3cc4ccccc4oc3=O)[nH]c(=O)c2c1C
inactive: Potency [1] | Potency [2] | outcome [3] inactive; activator; fitted 0.8492 uM [at 12.7 µM] | Potency [4]

Cn1cccc1C(=O)NC(=O)COC(=O)c1ccc(S(C)(=O)=O)c([N+](=O)[O-])c1
inactive: Potency [1] | activation [2] -3.13% [at 17.1 µM, percent relative to cAMP agonist control] | Potency [3] | activity change, negative = inhibition [4] -20.5% [at 30.8 µM]

COc1ccccc1Nc1cc2cc(Br)ccc2c(=O)[nH]1
inactive: Potency [1] | Potency [2] | Potency [3] | Potency [4]

Clc1ccc(-c2nnc(-c3ccco3)nc2N2CCCCC2)cc1
inactive: Potency [1] | activation [2] 3.88% [at 17.1 µM, percent relative to cAMP agonist control] | Potency [3] | activity change, negative = inhibition [4] 13.5% [at 30.8 µM]

CCOc1cccc(CNc2ccc(O)cc2)c1OCc1ccc(Cl)cc1Cl
inactive: Potency [1] | Potency [2] | Potency [3] | Potency [4]

CCOc1cc(/C=C2/NC(=O)NC2=O)cc(Br)c1OCc1ccc(C(=O)O)cc1
inactive: Potency [1] | activation [2] 4.12% [at 17.1 µM, percent relative to cAMP agonist control] | Potency [3] | activity change, negative = inhibition [4] -1.26% [at 30.8 µM]

Cc1ccc(NC(=O)c2sc3nc(-c4ccncc4)ccc3c2N)cc1
inactive: Potency [1] | Potency [2] | Potency [3] | Potency [4]
